Source: PubChem BioAssay
Only some compounds are listed: those with a hit (about 7.6% of all), similar ones and a draw of the others.
NS3h inh CB: blocks HCV NS3 helicase binding to DNA; NS3h Cy5-dT15 DNA binding, fluorescence polarization; inhibition, % at 100 µM; actives 1.6% (n = 16,000);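 active = inhibition above the average over every tested compound plus 3 SD, cut at about 40% in these data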
Cy5 interf NS3h: enhances or quenches Cy5 fluorescence in NS3h assay; actives 6% (n = 16,000); Cy5-dT15 DNA with NS3h, fluorescence interference; actives lie on both sides; signal over control mean, under 1 quenches; fluorescence interference ratio at 100 µM; AID 720488;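 active = compound fluorescence over control fluorescence at most 0.8, a quencher, or at least a set upper limit, an enhancer; inactive = ratio between 0.8 and the set upper limit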
Starred values were filed as active, the others as inactive.

O=C(Nc1ccc(NC(=O)c2ccc(-c3ccc([N+](=O)[O-])cc3)o2)cc1)c1ccco1 was read as NS3h inh CB -39.8 and Cy5 interf NS3h 0.674*.
`O=C(CSc1nc2ccccc2o1)c1ccc2c(c1)Cc1ccccc1-2` gave NS3h inh CB 1.2 and Cy5 interf NS3h 0.644*.
O=C(c1ccccc1O)N1N=C(c2ccc(Br)cc2)CC1(O)C(F)(F)F (configuration not stated) was read as NS3h inh CB 5.0 and Cy5 interf NS3h 0.92.
Cc1cc([N+](=O)[O-])ccc1-c1ccc(C(=O)Nc2ccc(-c3nc4ccccc4o3)c(O)c2)o1 was read as NS3h inh CB -46.9 and Cy5 interf NS3h 0.612*.
For COC(=O)c1ccccc1NS(=O)(=O)c1ccc(NC(C)=O)cc1 the results were NS3h inh CB -7.3 and Cy5 interf NS3h 1.02.
CCOC(=O)COc1ccc(/C=C2\C(=O)NC(=O)N(c3ccc(C)cc3)C2=O)cc1OC was read as NS3h inh CB 4.6 and Cy5 interf NS3h 0.995.
For O=C(Nc1ccccc1C(=O)N1CCCCC1)c1cccnc1 the results were NS3h inh CB 8.8 and Cy5 interf NS3h 1.07.
Screening CCCC(O)=C1C(=O)CC(C)(C)CC1=Nc1cccc2ccccc12 returned NS3h inh CB 4.8 and Cy5 interf NS3h 1.05.
For O=C(c1ccccc1)N1CCN(C(=O)c2nn3c(C(F)(F)F)cc(-c4cccs4)nc3c2Br)CC1 the results were NS3h inh CB 9.6 and Cy5 interf NS3h 0.71*.
C=CCNC(=O)C1CC(=O)N(c2ccc(Cl)cc2)C1 (configuration not stated) was read as NS3h inh CB -2.6 and Cy5 interf NS3h 0.991.
`O=C(NC(=S)Nc1ccc(S(=O)(=O)Nc2nccs2)cc1)c1sc2ccccc2c1Cl` gave NS3h inh CB 25.8 and Cy5 interf NS3h 0.918.
`O=C(NCCN1CCNCC1)C(=O)Nc1ccc(Br)cc1` gave NS3h inh CB 9.2 and Cy5 interf NS3h 0.975.
Screening Cc1ccc2nc(/C(C#N)=C/c3ccc(-c4ccc(Cl)cc4)o3)[nH]c2c1 returned NS3h inh CB -50.7 and Cy5 interf NS3h 0.771*.
NS(=O)(=O)c1ccc(N=Cc2ccc[nH]2)cc1 was read as NS3h inh CB 1.0 and Cy5 interf NS3h 1.06.
`O=C(N/N=C\c1ccc[nH]1)c1ccccc1[N+](=O)[O-]` gave NS3h inh CB 15.0 and Cy5 interf NS3h 0.67*.
COc1cccc(C2c3c(-c4ccccc4)n[nH]c3C(=O)N2c2ccccc2)c1 (configuration not stated) was read as NS3h inh CB 3.8 and Cy5 interf NS3h 1.05.
`Cn1c(-c2ccc(-c3nc4cnccc4n3C)cc2)nc2cnccc21` gave NS3h inh CB -2.2 and Cy5 interf NS3h 1.21*.
For CC(=O)c1ccc(NC(=O)CSC(N)=O)cc1 the results were NS3h inh CB 8.9 and Cy5 interf NS3h 0.947.
`CCOc1cccc(C(=O)Nc2nc3ccc(C)cc3s2)c1` gave NS3h inh CB 0.3 and Cy5 interf NS3h 0.689*.
`Cc1ccc(NC(=O)c2cc(NC(=O)c3ccccc3)cc(NC(=O)c3ccccc3)c2)cc1` gave NS3h inh CB 10.9 and Cy5 interf NS3h 1.05.
O=S(=O)(Nc1nc2ccccc2nc1-n1cnc2ccccc21)c1ccccc1 was read as NS3h inh CB 7.1 and Cy5 interf NS3h 0.944.
For Cc1ccc(C)c(Nc2nc3c(s2)CCCC3)c1 the results were NS3h inh CB 15.5 and Cy5 interf NS3h 0.782*.
O=C(NC(=S)Nc1cccc(NC(=O)c2ccco2)c1)c1ccco1 was read as NS3h inh CB 42.2* and Cy5 interf NS3h 0.856.
Screening COc1ccc(N2C(=O)C3C4C=CC(C5CC45)C3C2=O)c([N+](=O)[O-])c1 (configuration not stated) returned NS3h inh CB 6.3 and Cy5 interf NS3h 0.984.
Screening C/C(=N/N=C\c1cccc([N+](=O)[O-])c1)C1C(=O)c2ccccc2C1=O returned NS3h inh CB 8.7 and Cy5 interf NS3h 0.622*.
Screening CSc1ccccc1N1C(=O)C2CC(C)=C(C)CC2C1=O (configuration not stated) returned NS3h inh CB 0.3 and Cy5 interf NS3h 1.01.
For Cc1cc([N+](=O)[O-])ccc1-c1ccc(CO)o1 the results were NS3h inh CB 1.4 and Cy5 interf NS3h 0.922.
O=C(CCN1C(=O)/C(=C/c2cccs2)SC1=S)Nc1ccc(F)cc1 was read as NS3h inh CB 2.9 and Cy5 interf NS3h 1.05.
CC(=O)Nc1cccc(C(=O)/C=C/c2ccc(/C=C/C(=O)c3cccc(NC(C)=O)c3)cc2)c1 was read as NS3h inh CB 13.6 and Cy5 interf NS3h 1.18.
Screening C=CCCCC(=O)Nc1ccc(Cl)cc1Cl returned NS3h inh CB 10.5 and Cy5 interf NS3h 0.966.
Screening Cc1cc(C)nc(N=C(N)Nc2ccccc2C(F)(F)F)n1 returned NS3h inh CB -13.0 and Cy5 interf NS3h 1.02.
CCCc1noc(-c2ccc(C(C)(C)C)cc2)n1 was read as NS3h inh CB 6.8 and Cy5 interf NS3h 0.714*.
`O=S(=O)(Nc1ccc(OC(F)F)cc1)c1cccs1` gave NS3h inh CB 13.5 and Cy5 interf NS3h 1.07.
Screening O=C(/C=C/c1ccccc1Cl)Nc1ccccc1[N+](=O)[O-] returned NS3h inh CB 40.9* and Cy5 interf NS3h 1.08.
Screening CCc1nc2ccccc2n1Cc1ccc([N+](=O)[O-])cc1 returned NS3h inh CB 3.7 and Cy5 interf NS3h 1.01.
CCN(CC)C(=S)SCC(=O)Nc1cc(C)ccc1C was read as NS3h inh CB 16.2 and Cy5 interf NS3h 0.999.
Screening O=C(/C=C/c1ccccc1)Nc1nnc(C2CCCC2)s1 returned NS3h inh CB 8.8 and Cy5 interf NS3h 1.08.
Screening COc1cc(OC)c([N+](=O)[O-])cc1C=O returned NS3h inh CB 8.7 and Cy5 interf NS3h 0.654*.
Screening CCC1=NN2C(=N)/C(=C/c3ccc(-c4ccc([N+](=O)[O-])cc4OC)o3)C(=O)N=C2S1 returned NS3h inh CB 9.1 and Cy5 interf NS3h 1.24*.
For CCCOc1c(Br)cc(C2C3=C(CC(C)(C)CC3=O)OC3=C2C(=O)CC(C)(C)C3)cc1OC the results were NS3h inh CB 16.9 and Cy5 interf NS3h 0.972.
For Cn1ccnc1/C=C(/OC(=O)c1ccc(Cl)cc1)c1ccc(Cl)cc1 the results were NS3h inh CB -4.2 and Cy5 interf NS3h 0.978.
Cc1ccc(S(=O)(=O)NCCOc2ccccc2)cc1[N+](=O)[O-] was read as NS3h inh CB 13.0 and Cy5 interf NS3h 0.933.
For COc1ccccc1N1CCN(C(=O)c2ccc(N(C)C)cc2)CC1 the results were NS3h inh CB -2.5 and Cy5 interf NS3h 0.657*.
COc1ccc(C2CC(C(F)(F)F)n3nc(C(=O)Nc4cc(OC)c(Cl)cc4OC)c(Cl)c3N2)cc1 (configuration not stated) was read as NS3h inh CB 4.6 and Cy5 interf NS3h 1.01.
`C/C(=N/N1CCN(Cc2ccc(C)cc2)CC1)c1ccncc1` gave NS3h inh CB 0.9 and Cy5 interf NS3h 1.03.
Screening O=C(NCC1CCCO1)c1cnn2c(C(F)(F)F)cc(-c3ccc4c(c3)OCO4)nc12 (configuration not stated) returned NS3h inh CB 6.7 and Cy5 interf NS3h 1.11.
For CCCC(=O)NC(c1ccc(C)cc1)c1c(O)ccc2ccccc12 (configuration not stated) the results were NS3h inh CB -4.5 and Cy5 interf NS3h 1.18.
For O=C(Nc1cccc(Br)c1)c1cc([N+](=O)[O-])ccc1Cl the results were NS3h inh CB 6.7 and Cy5 interf NS3h 1.02.
For CCc1cc(=O)oc2cc(OCC(C)=O)ccc12 the results were NS3h inh CB -1.6 and Cy5 interf NS3h 1.04.
Screening O=[N+]([O-])c1cccc(S(=O)(=O)N2CCOCC2)c1 returned NS3h inh CB 1.3 and Cy5 interf NS3h 0.947.
